High-throughput results: PubChem, Sanford-Burnham Center for Chemical Genomics
HIF-2a inh = HIF-2a inhibition. actives 0.72% (n = 360,000). AID 624352. inhibition, % at 18.8 µM. 786-0 RCC cells HIF-2a reporter, luciferase luminescence, overnight;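 active means inhibition of the luminescence signal of 40% or more relative to plate controls, in a single-dose primary screen at 18.75 µM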
TWEAK-Fn14 inh = inhibitors of TWEAK-Fn14 interaction signaling | TWEAK-stimulated Fn14 reporter cells, luciferase luminescence, 8 h | inhibition, % at 10 µM | actives 2% (n = 360,000) | AID 1159606; in the data active means inhibition above about 50%
TROY NFkB inh = blocks TROY-dependent signaling in reporter cells | Q293 LMP1-TROYcd NF-kB luciferase reporter, 4 h | inhibition, % at 10 µM | actives 0.98% (n = 360,000);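 active means compounds whose plate-normalised and pattern-corrected inhibition of the luciferase reporter signal at the single screening dose is 50% or more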
KKLEB cytotox = counter-screen for CF NF-kB inhibitors: cytotoxicity; KKLEB CF airway cells viability, ATPlite luminescence, overnight; hits give low values; cells stimulated with P. aeruginosa culture filtrate; activity change (cytotoxicity), % at 5 µM; actives 0.36% (n = 360,000);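 active means corrected activity change at or below -50% at 5 µM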
Peg3 promoter = Peg3 promoter activity inhibition; HeLa PEG-Prom luciferase reporter, luminescence, overnight; inhibition, % at 20 µM; actives 1.7% (n = 360,000); AID 588405;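 active means inhibition of at least 50% at 20 µM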
CF NFkB inh = blocks PAF-induced NF-kB reporter in cystic fibrosis cells. KKLEB NF-kB-GFP reporter, GFP fluorescence overnight. inhibition, % at 5 µM. actives 0.86% (n = 360,000);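 active means at least 50% inhibition at 5 µM, scaled per plate between neutral and stimulator controls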;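 further: PAF is a Pseudomonas aeruginosa culture filtrate used as stimulus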
Mdm2 MdmX conf = confirmation of inhibitors of human Mdm2/MdmX interaction, set 2. shares compounds with HIF-2a inh. SaOS-2 split-luciferase Mdm2/MdmX complementation, luminescence. inhibition, % at 8 µM. actives 99% (n = 740). AID 504601;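 active means mean inhibition of the luminescence signal across two replicates at or above 26 percent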
Target sequence (O15151 whole entry, looked up): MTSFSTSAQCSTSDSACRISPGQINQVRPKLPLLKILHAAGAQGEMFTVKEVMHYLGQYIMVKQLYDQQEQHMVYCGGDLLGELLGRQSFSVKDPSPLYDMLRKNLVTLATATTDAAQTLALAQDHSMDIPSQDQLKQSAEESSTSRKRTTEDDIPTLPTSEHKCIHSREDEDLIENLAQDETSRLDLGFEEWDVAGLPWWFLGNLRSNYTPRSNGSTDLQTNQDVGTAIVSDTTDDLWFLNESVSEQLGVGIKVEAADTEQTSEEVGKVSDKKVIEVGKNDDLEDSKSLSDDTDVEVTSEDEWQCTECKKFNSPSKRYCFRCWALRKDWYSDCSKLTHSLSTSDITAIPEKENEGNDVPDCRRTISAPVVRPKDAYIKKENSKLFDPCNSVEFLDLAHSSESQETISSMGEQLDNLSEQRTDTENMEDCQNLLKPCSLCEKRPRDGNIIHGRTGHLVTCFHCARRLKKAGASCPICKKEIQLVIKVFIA
Target sequence (Q00987 whole entry, looked up): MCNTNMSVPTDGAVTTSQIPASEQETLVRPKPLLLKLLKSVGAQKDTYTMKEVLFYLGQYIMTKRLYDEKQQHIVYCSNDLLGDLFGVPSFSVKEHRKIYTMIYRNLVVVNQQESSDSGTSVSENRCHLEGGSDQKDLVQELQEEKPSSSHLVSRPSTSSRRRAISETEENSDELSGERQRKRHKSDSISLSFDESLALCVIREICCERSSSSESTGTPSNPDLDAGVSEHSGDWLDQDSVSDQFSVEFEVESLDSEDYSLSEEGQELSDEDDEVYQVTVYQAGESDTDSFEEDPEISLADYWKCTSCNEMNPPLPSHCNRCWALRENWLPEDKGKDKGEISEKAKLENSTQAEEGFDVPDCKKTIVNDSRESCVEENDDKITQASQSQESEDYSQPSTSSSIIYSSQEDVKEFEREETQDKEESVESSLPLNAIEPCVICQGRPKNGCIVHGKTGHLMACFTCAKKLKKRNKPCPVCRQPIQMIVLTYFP
HIF-2a conf = confirmation of HIF-2a inhibitors; inhibition, % at 18.8 µM; 786-0 RCC cells, HIF-2a luciferase reporter luminescence, overnight; actives 56% (n = 1,800); shares compounds with HIF-2a inh;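 active means mean inhibition across four replicates of at least 40 percent at the single tested concentration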
HIF-1a cs = inhibits HIF-1a reporter, a counter-screen for HIF-2a inhibitors. actives 72% (n = 1,800). inhibition, % at 18.8 µM. shares compounds with HIF-2a inh. MiaPaCa-2 HIF-1a luciferase reporter, desferoxamine, overnight;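 active means mean inhibition of the reporter signal across four replicates at the single tested dose of 50% or more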
Numbers stand for hits; 0 = inactive; - = not tested or not shown. A selection: hits, their analogues and other compounds. The true share with any hit is near 4%.

SMILES	HIF-2a inh	TWEAK-Fn14 inh	TROY NFkB inh	KKLEB cytotox	Peg3 promoter	CF NFkB inh	HIF-2a conf	HIF-1a cs	others
Cn1cc(C(N)=O)c2ccccc21	0	0	0	0	0	0	-	-
COc1cc2nc(N(CCCN(C)C)C(=O)c3ccc(C(=O)c4ccccc4)cc3)sc2cc1OC	0	0	0	0	0	0	-	-
O=C(/C(=C\c1ccccc1)c1nc2ccccc2[nH]1)c1ccc(Cl)cc1	64	0	0	0	87	0	0	100
CC(=O)Nc1ccc(NC(=O)c2c([N+](=O)[O-])c(C(C)(C)C)nn2C)cc1	60	0	0	0	0	0	67	0
COC(=O)c1ccc(/C=C(\C#N)C(=O)NC(C)c2ccccc2)cc1 (configuration not stated)	67	57	0	0	104	77	48	105
COc1cc2c(cc1OC)C1(CCCC1)CNC2C (configuration not stated)	0	0	0	0	0	0	-	-
COC(=O)CCCN1C(=O)c2cccc3cccc(c23)C1=O	0	0	0	0	0	0	-	-
O=C(CCCN1C(=O)/C(=C/c2ccccc2)SC1=S)Nc1cccc(O)c1	73	0	0	0	78	0	-	-	Mdm2 MdmX conf=103
O=[N+]([O-])c1ccc(/C=N/NC(=S)Nc2ccc(Cl)cc2Cl)s1	0	0	0	0	60	0	-	-	Mdm2 MdmX conf=84
CCN(CC)c1ccc(/C=N/NC(=O)c2cccc(S(=O)(=O)N3CCOCC3)c2)c(O)c1	0	0	0	0	0	0	-	-	Mdm2 MdmX conf=91
NS(=O)(=O)c1cccc(NC(=O)CSc2nn(-c3ccccc3)c(=S)s2)c1	0	0	0	0	0	0	-	-
Cc1ccc(-c2c3c(nc4sc(C(N)=O)c(N)c24)CCC3)cc1	0	0	0	0	0	0	-	-
COC(=O)c1ccc(Sc2nnnn2-c2ccccc2)c([N+](=O)[O-])c1	40.3	84.1	0	0	0	0	0	0
O=C(N/N=C/c1ccc([N+](=O)[O-])s1)c1ccccc1	51	0	0	0	0	0	49	67
Cc1cccc(C(=O)Nc2ccc(C(=O)/C=C/c3ccncc3)cc2)c1	87.9	0	57.6	0	102.0	0	0	105.3
N#Cc1ccccc1COc1ccc(/C=C/C(=O)O)cc1	87	74	0	0	0	0	89	56
Cc1nnc(SCC(=O)NC23CC4CC(CC(C4)C2)C3)n(N)c1=O	68.1	97.3	84.6	0	0	0	0	0
Cn1ncc([N+](=O)[O-])c1C(=O)Nc1ccn(Cc2ccccc2F)n1	0	0	0	0	0	0	-	-
COc1ccc(-c2noc(CCCC(=O)O)n2)cc1	84	78	0	0	0	0	94	80
CCOc1cccc(C(=O)Nc2ccc(NC(=O)c3cc4ccccc4o3)c(OC)c2)c1	0	0	0	0	0	0	-	-
Cn1c(=O)c2c(nc(CN3CCc4ccccc4C3)n2Cc2cccc(Cl)c2)n(C)c1=O	43	0	0	0	0	0	0	76
Nc1nc2ccccc2n1Cc1ccc(Cl)c(Cl)c1	0	0	0	0	0	0	-	-
CCCn1c(C(C)NC(=O)c2ccccc2)nc2ccccc21 (configuration not stated)	0	0	0	0	0	0	-	-
CC(=O)c1c(C)[nH]c(C(=O)Nc2ccc(C)cn2)c1C	46	95	67	0	0	0	60	56
O=c1c2c3nc4ccccc4nc3n(Cc3ccccc3)c2ncn1Cc1ccco1	44	0	0	0	76	0	0	78
SMILES	HIF-2a inh	TWEAK-Fn14 inh	TROY NFkB inh	KKLEB cytotox	Peg3 promoter	CF NFkB inh	HIF-2a conf	HIF-1a cs	others
COc1ccccc1-c1cc(C(F)(F)F)nc(S(=O)(=O)CCCC(=O)N2CCOCC2)n1	83	0	58	-79	103	90	48	104
Cc1cc(NCCCn2ccnc2)n2nc(C)c(-c3ccccc3)c2n1	0	0	0	0	0	0	-	-
Cc1[nH]n(-c2ccccc2)c(=O)c1N=Nc1ccc(C(=O)O)cc1	0	0	0	0	0	0	-	-
CC1CCc2c(sc(NC(=O)Cn3nc(C(=O)O)c4ccccc4c3=O)c2C#N)C1 (configuration not stated)	0	0	0	0	0	0	-	-
COC(=O)Cc1ccc(NC(=O)c2ccccc2Cl)cc1	0	0	0	0	0	0	-	-
CNc1nc(Nc2ccc(C)c(Cl)c2)c2cnn(C)c2n1	0	0	0	0	0	0	-	-
Cc1nnc(SC(=O)N2c3ccccc3Sc3ccccc32)s1	0	90.1	0	-58.3	98.5	68.8	-	-	Mdm2 MdmX conf=103.2
C#CCn1c(O)c(N=NC(=O)C(O)c2ccccc2)c2ccccc21 (configuration not stated)	0	0	0	0	0	0	-	-
CC(NC(=O)C1CCCC1)c1ccccc1 (configuration not stated)	0	0	0	0	0	0	-	-
Cc1ccc(C(=O)NC(C#N)=C(Cl)Cl)cc1	-	-	-	-	-	-	-	-	Mdm2 MdmX conf=103
CC1=CC(C)(C)Nc2ccc(OC(=O)c3cccnc3)cc21	75	0	0	0	57	0	86	94
COc1cc(OC)cc(OC2(C)CCN(Cc3ccc(OC(C)C)cc3)C2)c1 (configuration not stated)	0	0	0	0	0	0	-	-
O=[N+]([O-])c1ccc(Sc2nc3ccccc3o2)c([N+](=O)[O-])c1	91.9	57.6	0	0	96.9	68.0	74.2	105.8
Cc1ccc(S(=O)(=O)/C(=C/Cl)NC(=O)c2ccccc2)cc1	41	77	0	0	81	0	0	68
CCN(CC)Cc1c(O)ccc2c1O/C(=C\C=C\c1ccccc1)C2=O	65.7	62.6	0	0	81.5	0	-	-	Mdm2 MdmX conf=0
CCCCCC(=O)N1CC2(CC(c3cccc(NC(=O)CC(c4ccccc4)c4ccccc4)c3)=NO2)C[C@@H]1C(N)=O (some centres not stated)	0	0	0	0	0	0	-	-
Cc1ccc(-n2nnnc2-c2cnc(N3CCCC3)nc2C(F)(F)F)cc1	0	0	0	0	0	0	-	-
O=C(CN1C(=O)c2ccccc2S1(=O)=O)c1ccc(F)cc1	57.4	90.8	73.4	0	57.5	0	64.1	59.3
Cc1ccccc1N1Cc2ccccc2C1=O	0	0	0	0	0	0	-	-
